TbPYK inhibitor = inhibitors of Trypanosoma brucei pyruvate kinase; Q57TT1; TbPYK enzyme, Kinase-Glo Plus ATP luminescence, 45 min; Potency, µM (titrated, usually from 76.8 µM), for the others: top-dose activity, negative = inhibition, most hits filed as inhibitors; 410,000 tested, 0.12% active; also: potency is read from the fitted curve at half-maximal effect; % is scaled to controls: 0 for no effect and ±100 for the full control effect; nearly all actives have a fitted effect of over 50% in size
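Enzyme and substrate buffer are dispensed first and compound is pin-transferred. ADP at 130 uM final then starts the reaction, which runs 45 min at room temperature. Detection reagent is added for 10 min before luminescence is imaged.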
Shiga inhibitor = blocks Shiga toxin action in Vero cells; Vero cells, Shiga toxin protein synthesis inhibition reporter; inhibition, % at 38.7 µM; 290,000 tested, 9.2% active; in the data active = inhibition mostly above about 28%, no sharp cut-off; inactive = mostly below about 43%; also: 0% is about no effect
Cycloheximide cs = counter-screen hit for Shiga toxin inhibitors, cycloheximide; cell reporter, cycloheximide protein synthesis inhibition counterscreen; 300,000 tested, 12% active; max response, %; in the data active = max response mostly above about 13%, no sharp cut-off; inactive = mostly below about 14%; also: read at 38.3 µM for the half of the compounds with a filed dose; 0% is about no effect
RE007 growth inh = less growth of the S. pombe RE007 Vpr strain | AID 651644 | S. pombe RE007 Vpr strain, BacTiter-Glo ATP luminescence, 24 h | Potency, µM (titrated, usually from 92.2 µM), inactives show at the highest dose activity change, negative = less growth, most hits filed as inhibitors | 360,000 tested, 0.21% active; active = well fitted falling curve with a large enough effect; inconclusive = small, poorly fitted or top-dose-only effect; inactive = no such curve, though single readings can be large or run the other way; also: potency is read from the fitted curve at half-maximal effect; % is scaled to controls: 0 for no effect and ±100 for the full control effect; nearly all actives have a fitted effect of over 50% in size
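Fission yeast strain RE007, carrying one chromosomally integrated HIV-1 vpr copy, was seeded at OD 0.01 in PMG+AL medium with 23 nL pinned compound. After 24 h at 30 °C and 99% humidity, viability was read by BacTiter-Glo luminescence.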
LmPK inhibitor = inhibitors of Leishmania mexicana pyruvate kinase | Q27686 | AID 1721 | purified LmPK, Kinase-Glo ATP luminescence, 1 h | 290,000 tested, 0.37% active | Potency, µM (doses to about 57.5 µM), for the others: top-dose activity change, negative = inhibition, most hits filed as inhibitors; also: potency is read from the fitted curve at half-maximal effect; % is scaled to controls: 0 for no effect and ±100 for the full control effect
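qHTS format; LmPK 0.1 nM; substrates PEP 0.5 mM and ADP 0.1 mM. One-hour room-temperature incubation, then coupled luciferase luminescence; 0.5 nM enzyme wells mark activation.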
FBPA Giardia inh = blocks Giardia fructose-bisphosphate aldolase activity; purified Giardia FBPA; Potency, µM (series often up to 59.6 µM), for the others: at the highest dose activity, negative = inhibition, hits mostly inhibitors; 290,000 tested, 0.71% active; AID 2451; also: potency is read from the fitted curve at half-maximal effect; % is scaled to controls: 0 for no effect and ±100 for the full control effect; nearly all actives have a fitted effect of over 55% in size
Target sequence (A8B2U2 whole entry, looked up): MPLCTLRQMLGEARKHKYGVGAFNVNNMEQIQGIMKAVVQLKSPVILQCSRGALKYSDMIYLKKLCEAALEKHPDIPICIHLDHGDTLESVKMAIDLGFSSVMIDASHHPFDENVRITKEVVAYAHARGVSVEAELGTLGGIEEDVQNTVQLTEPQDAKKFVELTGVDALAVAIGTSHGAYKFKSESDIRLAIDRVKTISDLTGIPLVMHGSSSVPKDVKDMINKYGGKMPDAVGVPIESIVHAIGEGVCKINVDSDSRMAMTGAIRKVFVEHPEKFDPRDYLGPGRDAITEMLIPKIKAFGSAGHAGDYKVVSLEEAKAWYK
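Giardia FBPA (40 nM reagent) was preincubated 10 min at RT with compound (up to 57.5 uM final), then substrate plus GAPDH/TPI/NAD/arsenate coupling system with diaphorase/resazurin was added; resorufin fluorescence (525/598 nm) was read after 20 min.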
Starred values were filed as active, the others as inactive. Only a selection was taken, and hits are over-represented in it overall. Unless noted, calls follow the shape of the dose curve; as a rule, active = well fitted curve in the direction sought with a large enough effect; inconclusive = small, poorly fitted or top-dose-only effect, or another doubt; inactive = no such curve, though single readings can be large; an effect the other way counts as inactive or inconclusive.

How did O=C1NC(=O)/C(=C\c2ccc(OCc3cnc(Cl)s3)cc2)S1 do in these assays?
TbPYK inhibitor: 1.3%; Shiga inhibitor: -4.5; Cycloheximide cs: -3.1; RE007 growth inh: 6.1%; LmPK inhibitor: 0.0%; FBPA Giardia inh: 5.8%

Results for CC(=O)c1cccc(Nc2cc(C)nc3ccccc23)c1 ?
TbPYK inhibitor: 5.0%; Shiga inhibitor: 10.7; Cycloheximide cs: 2.1; RE007 growth inh: 13.9%; LmPK inhibitor: 0.9%; FBPA Giardia inh: -0.2%

How did Cc1ccc2[nH]c3c(=O)n(CC(=O)N(CCN(C)C)Cc4ccccc4)ncc3c2c1 do in these assays?
TbPYK inhibitor: 3.4%

How did CCOC(=O)C1=C(COC(=O)[C@@H]2CCCN2S(=O)(=O)c2ccc(C)cc2)NC(=O)NC1C (stereo partly drawn) do in these assays?
TbPYK inhibitor: -1.3%; Shiga inhibitor: 9.8; Cycloheximide cs: 12.1*; RE007 growth inh: -25.3%; LmPK inhibitor: 1.1%

How did CCN(CC)C(=O)C1CCN(C(=O)c2oc3ccc(C)cc3c2C)CC1 do in these assays?
TbPYK inhibitor: 2.3%; Shiga inhibitor: 16.1; Cycloheximide cs: 17.1*; RE007 growth inh: 5.9%; LmPK inhibitor: -12.9%

What do the screens show for `CCOC(=O)N1CCN(C(=O)c2ccccc2NC(=O)c2ccc(Br)cc2)CC1`?
TbPYK inhibitor: 0.0%; Shiga inhibitor: 14.7; Cycloheximide cs: 1.2; RE007 growth inh: -1.5%; LmPK inhibitor: 4.4%; FBPA Giardia inh: 7.3%

What do the screens show for `CC1(C(=O)O)COC(c2ccc([N+](=O)[O-])cc2)OC1` (stereo not drawn)?
TbPYK inhibitor: -2.0%; Shiga inhibitor: -16.5; Cycloheximide cs: -4.2; RE007 growth inh: 19.9%; LmPK inhibitor: 5.7%; FBPA Giardia inh: 3.5%

What do the screens show for `Oc1ccc2ccccc2c1C=NNc1ccccn1`?
TbPYK inhibitor: -0.2%; RE007 growth inh: inconclusive

Results for CCCCCCCCCC[N+](C)(C)CCCCCCCCCC ?
TbPYK inhibitor: -4.0%

How did COc1ccc(CNC(=O)C2COc3ccccc3O2)cc1 (stereo not drawn) do in these assays?
TbPYK inhibitor: 0.4%; Shiga inhibitor: 38.5*; Cycloheximide cs: 28.5*; RE007 growth inh: -29.1%; LmPK inhibitor: -1.1%; FBPA Giardia inh: -0.8%

Results for O=C(Cn1cc(SCc2ccc(F)cc2)c2ccccc21)N1CCCCCC1 ?
TbPYK inhibitor: -7.3%

What do the screens show for `O=C(c1ccccc1)c1ccc2c(c1)OCCCO2`?
TbPYK inhibitor: -5.1%; Shiga inhibitor: 93.5*; Cycloheximide cs: 54.5*; RE007 growth inh: -0.6%; LmPK inhibitor: -21.3%; FBPA Giardia inh: 6.6%

What do the screens show for `Cc1cc(C)c(Cn2c(C(O)c3ccccc3)nc3ccccc32)c(C)c1` (stereo not drawn)?
TbPYK inhibitor: 2.2%

Results for CC(Cc1cccs1)NC(=O)Nc1ccc(F)cc1 (stereo not drawn) ?
TbPYK inhibitor: 5.6%; Shiga inhibitor: 48.2; Cycloheximide cs: 50.1*; RE007 growth inh: 3.4%; LmPK inhibitor: 7.7%; FBPA Giardia inh: 3.5%

Results for O=C1C=C(Nc2ccccc2)C(=O)c2ccccc21 ?
TbPYK inhibitor: -9.7%; Shiga inhibitor: 80.8*; Cycloheximide cs: 48.2*; RE007 growth inh: inconclusive; LmPK inhibitor: inconclusive; FBPA Giardia inh: inconclusive

Results for COc1ccc(C)cc1-n1nnnc1SCc1nc2ccccc2s1 ?
TbPYK inhibitor: -7.0%; Shiga inhibitor: 129.0*; Cycloheximide cs: 45.3*; RE007 growth inh: -15.1%; LmPK inhibitor: -7.5%; FBPA Giardia inh: -8.5%

How did CC(C)(C)c1ccc(S(=O)(=O)Nc2ccc(Cc3ccncc3)cc2)cc1 do in these assays?
TbPYK inhibitor: 6.8%; Shiga inhibitor: 56.2; Cycloheximide cs: 22.2*; RE007 growth inh: -9.4%; LmPK inhibitor: -0.4%; FBPA Giardia inh: -7.1%

What do the screens show for `O=C(c1ccc2nc(Cc3cccc(Cl)c3)oc2c1)N1CCC(O)CC1`?
TbPYK inhibitor: -4.0%; Shiga inhibitor: -4.1; Cycloheximide cs: -0.7; RE007 growth inh: 2.6%; LmPK inhibitor: 6.8%; FBPA Giardia inh: 5.3%

What do the screens show for `CC(=O)c1csc(Nc2ccccc2Cl)n1`?
TbPYK inhibitor: -2.9%; Shiga inhibitor: 68.2*; Cycloheximide cs: 33.3*; RE007 growth inh: 28.3%; LmPK inhibitor: -22.2%; FBPA Giardia inh: -4.6%

What do the screens show for `O=C(Cc1c[nH]c2ccccc12)NCc1ccc(Cl)cc1Cl`?
TbPYK inhibitor: -3.2%; Shiga inhibitor: 44.6*; Cycloheximide cs: 12.0; RE007 growth inh: -11.1%; LmPK inhibitor: 4.7%; FBPA Giardia inh: -14.9%

Results for O=C1/C(=C/c2ccc([N+](=O)[O-])cc2)Oc2cc(O)ccc21 ?
TbPYK inhibitor: 4.3%; Shiga inhibitor: 67.0*; Cycloheximide cs: 40.0*; RE007 growth inh: 2.2%; LmPK inhibitor: -6.9%; FBPA Giardia inh: -3.7%

How did CCCc1ccc(OCc2ccc(C(=O)O)o2)c(OC)c1 do in these assays?
TbPYK inhibitor: 3.3%; Shiga inhibitor: 133.5*; Cycloheximide cs: 74.4*; RE007 growth inh: -2.6%; LmPK inhibitor: 5.5%; FBPA Giardia inh: -2.7%

Results for O=C(CSCc1ccccc1)N=Nc1c(O)[nH]c2ccccc12 ?
TbPYK inhibitor: -2.7%; Shiga inhibitor: 10.6; Cycloheximide cs: 27.4*; RE007 growth inh: 8.0%; LmPK inhibitor: -1.0%; FBPA Giardia inh: -11.4%

Results for CCCCn1c(CNC(=O)c2ccc(OC)cc2)nnc1SCC(=O)Nc1ccccc1 ?
TbPYK inhibitor: -1.8%

What do the screens show for `Cc1ccc(-c2noc(CSc3nnc(C)n3-c3ccc(C)cc3)n2)cc1`?
TbPYK inhibitor: -0.7%

Results for O=C(COC(=O)C12CC3CC(CC(C3)C1)C2)Nc1ccccc1F ?
TbPYK inhibitor: -0.5%; Shiga inhibitor: 12.9; Cycloheximide cs: 19.2*; RE007 growth inh: 0.7%; LmPK inhibitor: -1.1%; FBPA Giardia inh: -0.1%

What do the screens show for `CCCCSc1nc2c(cc1C#N)CCC2`?
TbPYK inhibitor: inconclusive; Shiga inhibitor: 25.2; Cycloheximide cs: 12.4*; RE007 growth inh: 3.2%; LmPK inhibitor: 11.3%; FBPA Giardia inh: 0.0%

What do the screens show for `COc1ccc(CCNC(=O)C2COc3ccccc3O2)cc1OC` (stereo not drawn)?
TbPYK inhibitor: 1.2%; RE007 growth inh: -8.6%

What do the screens show for `O=C(CCC1CCCN(C(=O)c2ccoc2)C1)NCc1ccc(F)c(F)c1` (stereo not drawn)?
TbPYK inhibitor: -6.0%; Shiga inhibitor: 22.1; Cycloheximide cs: 9.8; RE007 growth inh: -10.6%; LmPK inhibitor: -2.3%; FBPA Giardia inh: 1.5%
